Composite z-score, z-score and outcome data for 13 compounds are collected here from PubChem BioAssay.

For part of these data: Measured potencies and affinities stand elsewhere. Active and inactive are the calls of the source. Unless noted, the rule behind the calls is not given here.

For test [1], the system named is XIP peptide (Xip251-270) binding. Put plainly: XIP fragment 251-270 binding compounds – biochemical, small-molecule microarray, fluorescence 635/667 nm, 0.1 µg/mL protein, primary screen (AID 1182). To be noted: fluorescent protein binding, 635 nm, higher = more signal, called active from +8 up or from −8 down.
The next test concerns XIP peptide (Xip251-270). The test can be described thus: compounds binding XIP fragment 251-270 – biochemical, small-molecule microarray, fluorescence 635/667 nm, 0.5 µg/mL protein, primary screen (AID 1183). To be noted: fluorescence 635 nm, higher = more signal.
Test [2] in a line: blood-stage malaria parasite viability loss – strain 3D7, DAPI fluorescence, 100 nL, primary screen (AID 1184).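 Note: parasites grown inside human red blood cells in medium with human serum.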 To be noted: P. falciparum 3D7 growth, 3 d, higher = more signal.
The target of test [3] is Homeobox protein Hox-A13 (Mus musculus) (UniProt Q62424). Put plainly: disruptors of Hoxa13 oligonucleotide interaction – biochemical, fluorescence polarization, labeled oligonucleotide, primary screen (AID 1185). To be noted: Hoxa13:DNA binding, 15 min, higher = more signal, called active from +8 up or from −8 down. (In general: Polarisation of emitted light reports the rotation of a fluorescent probe.)

Test [4] can be described thus: blockers of DNA damage checkpoint Chk1 activation – imaging, HeLa, hydroxyurea, phospho-Chk1 antibody, percent positive cells, primary screen (AID 1186). To be noted: hydroxyurea-induced phospho-Chk1 immunofluorescence imaging, higher = more signal.
Test [5] in a line: blockers of DNA damage checkpoint Chk1 activation – imaging, HeLa, hydroxyurea, phospho-Chk1 nuclear intensity, primary screen (AID 1187). To be noted: hydroxyurea-induced phospho-Chk1 immunofluorescence imaging, higher = more signal.
Test [6] is described as follows: C. neoformans lysis by adenylate kinase leakage – AK release luminescence, cherry-picks, dose response (AID 687000;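 active = fitted dose curve reaches 40% lysis signal rise at or below the highest valid concentration tested for that sample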;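 note: luminescent detection of adenylate kinase leaking from lysed yeast; 0% = median neutral control signal and 100% = double that signal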). To be noted: 4 h, 100% = twice the neutral-control signal; series mostly up to 15 µM.
Test [7] in a line: viability loss in HepG2 hepatoma cells – cell-based, cherry-picks, set 2, cytotoxicity control, dose response (AID 687002;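 active = a dose-response fit showing signal loss, with half-maximal concentration no higher than twice the top tested dose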). To be noted: ATP luminescence (CellTiter-Glo), 48 h; series mostly up to 26 µM.
Test [8] can be described thus: viability loss in HeLa cells – cell-based, ATP luminescence, cherry-pick samples, cytotoxicity control, dose response (AID 687004;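 active = a fitted half-maximal concentration no higher than twice the top valid tested dose, with signal falling as cells die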;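 note: 0% = neutral control median and -100% = staurosporine 10 µM control median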). To be noted: ATP luminescence (CellTiter-Glo), 48 h; series mostly up to 26 µM. On the technique in general: ATP-based viability assays read luminescence as a measure of living cells.

Homeobox protein Hox-A13 (Mus musculus), sequence (Q62424 whole entry, looked up): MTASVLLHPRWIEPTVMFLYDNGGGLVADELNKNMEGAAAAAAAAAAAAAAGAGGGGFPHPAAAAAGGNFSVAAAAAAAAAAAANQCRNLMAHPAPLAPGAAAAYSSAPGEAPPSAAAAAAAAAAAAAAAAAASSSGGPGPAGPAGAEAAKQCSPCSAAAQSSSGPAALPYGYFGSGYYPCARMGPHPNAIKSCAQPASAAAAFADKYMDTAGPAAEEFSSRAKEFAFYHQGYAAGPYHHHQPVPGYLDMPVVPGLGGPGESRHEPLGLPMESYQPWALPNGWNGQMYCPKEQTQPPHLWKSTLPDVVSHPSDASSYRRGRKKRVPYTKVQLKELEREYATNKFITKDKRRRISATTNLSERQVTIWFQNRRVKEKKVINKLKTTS

Consider `CN(C)CCCC[C@@H]1NC(=O)[C@@H]2C[C@H](C(=O)O)[C@H](c3ccc(O)cc3)N2C1=O`, for which the composite z-score was 0.646 (inactive) in [1] and 0.386 in the test with XIP peptide (Xip251-270). The z-score in test [2] is -1.35; in test [3] it was 2.19 (inactive); in test [4] it was 0.317 (inactive); in test [5], 0.448 (inactive).
Turning to `NC(=O)NCC#Cc1ccc2c(c1)[C@]1(C(=O)N2)[C@H](C(=O)N2CCCCCCC2)[C@H]2C(=O)O[C@H](c3ccccc3)[C@H](c3ccccc3)N2[C@@H]1c1ccccc1OCCO`, the composite z-score is 4.02 (inactive) in test [1] and 0.486 with XIP peptide (Xip251-270). Moreover, the z-score was -1.83 in test [2], 4.43 (inactive) in [3], 0.323 (inactive) in test [4] and 0.671 (inactive) in test [5].
With `C=CC[C@@]1(C(=O)N2CCOCC2)N=C(c2ccc(OCCCO)cc2)O[C@@H]1c1ccccc1`, the results for the composite z-score (in [1]; with XIP peptide (Xip251-270)) were 1.79 (inactive) and -0.526, respectively. The z-score in [2] was -1.74; in [3], -5.67 (inactive); in [4], -0.648 (inactive); in [5] it was -0.241 (inactive).
With `Cc1ccc(S[C@]2(C(=O)O)CC(=O)N(Cc3cc(C(F)(F)F)cc(C(F)(F)F)c3)[C@@H]2c2ccc(CO)cc2I)cc1`, the figures for the composite z-score (in test [1]; with XIP peptide (Xip251-270)) were -0.313 (inactive) and 0.761, respectively. For the same compound, the z-score in test [2] was -0.48; in [3], -2.32 (inactive); in [4], 0.407 (inactive); in [5] it was 1.08 (inactive).
`CCCC=C(CCC)[C@@H](NC(=O)c1ccc(C(F)(F)F)cc1)c1ccccc1`: the composite z-score in test [1] was 0.177 (inactive); with XIP peptide (Xip251-270), 0.144. Moreover, the z-score was -1.55 in test [2], -0.261 (inactive) in test [3], 0.128 (inactive) in test [4] and 0.29 (inactive) in [5].
As for `O=[N+]([O-])c1ccc(C[n+]2ccc3ccc(O)cc3c2)o1`, the composite z-score in test [1] is 1.14 (inactive); in the test on XIP peptide (Xip251-270), 0.676. Besides, the z-score in test [2] was 0.87; in test [3], -5.47 (inactive); in [4] it was -0.0465 (inactive); in test [5] it was -0.0404 (inactive).
`COc1cc(CO)cc(I)c1O[C@H]1C=C(C(=O)NCCO)C[C@@H](N(CC2CCCCC2)C(=O)c2cc3ccccc3oc2=O)[C@@H]1O`: the composite z-score was 0.193 (inactive) in [1] and 0.24 in the test on XIP peptide (Xip251-270). The z-score in test [2] was 1.04; in test [3] it was -6.1 (inactive); in [4] it was 0.113 (inactive); in [5] it was 0.194 (inactive). Further, the call in [6], in test [7] and in [8] was inactive.
As to `[N-]=[N+]=Nc1ccccc1C[C@@]1(C(=O)N2CCOCC2)N=C(c2ccc(OCCCO)cc2)O[C@@H]1c1ccccc1N=[N+]=[N-]`, the composite z-score was 0.49 (inactive) in test [1] and 0.348 in the test on XIP peptide (Xip251-270). Further, the z-score was -2.28 in test [2], -5.16 (inactive) in test [3], -1.03 (inactive) in test [4] and -1.06 (inactive) in test [5].
`O=C1O[C@@H](c2ccccc2)[C@@H](c2ccccc2)N2[C@@H](c3ccccc3OCCO)[C@]3(C(=O)Nc4ccc(C#CC5=CCCCC5)cc43)[C@@H](C(=O)O)[C@H]12`: the composite z-score in test [1] was 0.364 (inactive); in the test on XIP peptide (Xip251-270), 0.305. Besides, the z-score was -0.662 in [2], -3.14 (inactive) in test [3], -0.379 (inactive) in [4] and -0.318 (inactive) in test [5].
Consider `COCCOC(=O)N1C(=O)[C@@]2(c3cc(C#CC4=CCCCC4)ccc31)[C@H](c1ccc(O)cc1)N1[C@H](c3ccccc3)[C@H](c3ccccc3)OC(=O)[C@H]1[C@@H]2C(=O)N1CCCCCCC1`, for which the composite z-score in test [1] is 0.505 (inactive); in the test with XIP peptide (Xip251-270), 0.678. For the same compound, the z-score in [2] is -1.66; in test [3], 2.08 (inactive); in [4], -0.104 (inactive); in test [5] it was 0.0587 (inactive).
In the case of `C=CC[C@]1(C(=O)N2CCCCC2)N=C(c2ccc(OCCCO)cc2)O[C@H]1c1ccccc1N=[N+]=[N-]`, the composite z-score in [1] is 1.01 (inactive); in the test on XIP peptide (Xip251-270), 0.851. Moreover, the z-score in test [2] was -2.21; in test [3], -3.92 (inactive); in test [4], -0.135 (inactive); in test [5] it was 0.224 (inactive).
Regarding `C=CCN1C(=O)[C@@]2(O[C@@H](CCn3cc([C@H](O)c4ccccc4)nn3)[C@H]([Si](C)(C)c3ccc(OC)cc3)[C@H]2C)c2cc(N3CCOC3=O)ccc21`, the composite z-score in test [1] was 0.0505 (inactive); with XIP peptide (Xip251-270) it was -0.52. The z-score in test [2] is -2.71; in test [3], -4.69 (inactive); in test [4] it was -1.49 (inactive); in [5], -1.43 (inactive).
Turning to `C=CCC(OC(C)=O)[C@@H]1[C@@H](N(Cc2ccc(-c3ccccc3)cc2)C(=O)c2ccc(-c3ccccc3)cc2)c2cc(OCCCO)ccc2N1C(=O)Cc1ccc(OC)cc1` (stereo partly specified), the composite z-score in [1] was 0.195 (inactive); in the test with XIP peptide (Xip251-270), -0.126. Moreover, the z-score in test [2] is -0.314; in test [3], -1.31 (inactive); in [4] it was -0.282 (inactive); in [5], -0.47 (inactive).
